Data taken from ChEMBL document CHEMBL3988442, “University of Dundee, Small-Polar-MMV Screening Library” (2021).
Hit rate of the full screen: of about 48,000 compounds, about 13,000 (27%) showed an effect of 50% or more. The list shows a part of the results.

The compounds below were run on Wolbachia pipientis (assay: Anti-Wolbachia Cell-Based Screen). Settings: 5 µM.
Type: functional
Set-up: scale not given: in the data most compounds retested in dose-response had high values
With CCN(Cc1ccncc1)C(=O)c1cn(CCC2CCCCC2)nn1 the “Percent Effect” value was 4.586%.
With CCOc1ccccc1C(CC(=O)N(C)C)NC(C)=O (configuration not stated) the “Percent Effect” value was -2.972%.
For CC(C)NC(=O)[C@H]1CCS(=O)(=O)[C@@H]2CN(c3ncccn3)C[C@H]12, the “Percent Effect” value was -3.711%.
With Cc1cnc(CNS(=O)(=O)CCC2CCCO2)o1 (configuration not stated) the “Percent Effect” value was -9.077%.
With COc1ccc(-n2ccc(C(=O)N3CCC(C(N)=O)C3)n2)cc1 (configuration not stated) the “Percent Effect” value was -0.5166%.
For CCC(O)CN1CCN(C(=O)c2ccnc(N(C)C)c2)CC1 (configuration not stated), the “Percent Effect” value was -16.43%.
CN(Cc1cc(-c2ccccc2)no1)C1CCCN(c2cccnn2)C1 (configuration not stated) was tested, and the “Percent Effect” value was -1.752%.
COc1ccccc1N1CCC(CNS(=O)(=O)c2cccs2)C1 (configuration not stated) was tested, and the “Percent Effect” value was -9.312%.
In the case of CCN(CC(=O)N(C)C)S(=O)(=O)c1cnc2c(c1)c(C)nn2C, the “Percent Effect” value is reported as 5.433%.
With O=C(COCC1CC1)Nc1cc(S(=O)(=O)NC2CC2)ccc1F the “Percent Effect” value was 1.35%.
Cc1ccc(C(=O)NCCN2CCOCC2)cc1N(C)S(C)(=O)=O was tested, and the “Percent Effect” value was -26.4%.
For CCSc1ncc(-c2cc(C3CC3)nc(N)c2C#N)cn1, the “Percent Effect” value was 99.54%.
In the case of NC(=O)CN1CCCC(CCCc2ccccn2)(C(N)=O)C1 (configuration not stated), the “Percent Effect” value is reported as 100.4%.
In the case of CC(=O)NCC(Cc1cccc(F)c1)n1cccc1 (configuration not stated), the “Percent Effect” value is reported as 7.369%.
With COCc1nc(C(=O)NS(=O)(=O)c2ccc(C)s2)cs1 the “Percent Effect” value was -3.012%.
O=C(O)Cn1nc(C2CC2)c2c(-c3ccc(F)cc3)ccnc21 was tested, and the “Percent Effect” value was 106.5%.
For Cc1cccc(CN2C[C@@H]3CCCO[C@@H]3[C@H](Nc3ccccn3)C2)n1, the “Percent Effect” value was 113.7%.
O=C(NCC1CCN(Cc2ccsc2)CC1)NC1CC1 was tested, and the “Percent Effect” value was 4.525%.
With CC(C)N1CCC(C(=O)NC[C@H]2CCc3ccccc3O2)CC1 the “Percent Effect” value was -3.949%.
With Cc1ccc(NC(=O)CSCc2cccnc2)nc1 the “Percent Effect” value was 4.357%.
With O=C(NCCN1CCCC1)c1nc2c(o1)CN(c1ncccn1)C2 the “Percent Effect” value was -7.93%.
O=C(c1coc(COc2cccc(F)c2)n1)N1CC[C@H](O)[C@@H](O)C1 was tested, and the “Percent Effect” value was -11.67%.
Cc1cccc(CN2C[C@@H]3COC[C@]3(CNC(=O)C3CCC3)C2)c1.O=C(O)C(F)(F)F was tested, and the “Percent Effect” value was 92.72%.
COc1cccc2c1OCCCN(Cc1ncccc1C(=O)O)C2 was tested, and the “Percent Effect” value was 13.59%.
With O=C(NC1CC1)N1CCCC2(CCNC2=O)C1 (configuration not stated) the “Percent Effect” value was -20.05%.
CCn1nc2c(cc1=O)CN(CC(=O)N(C)c1nccs1)CC2 was tested, and the “Percent Effect” value was -28.1%.
In the case of CN1CCC(NC(=O)c2cc(F)cc(Cl)c2O)C1=O (configuration not stated), the “Percent Effect” value is reported as 115.3%.
With CCC(C#N)NC(=O)c1sccc1OC (configuration not stated) the “Percent Effect” value was 86.18%.
With CN(CCC#N)C(=O)CN1CCC(c2cc3ccccc3[nH]2)CC1 the “Percent Effect” value was -2.857%.
With CS(=O)(=O)NCc1cc2n(n1)CCCN(Cc1cc3ccccc3o1)C2 the “Percent Effect” value was 0.8182%.
With Cc1cnc(N2C[C@H]3CCCC(N(C)Cc4ccccn4)[C@H]3C2)nc1.O=C(O)C(F)(F)F (some centres not stated) the “Percent Effect” value was -11.38%.
In the case of Cc1cc(C)nc(Nc2cc(C3CCCN(C)C3)nc(C)n2)n1.O=CO (configuration not stated), the “Percent Effect” value is reported as -14.01%.
Cn1cc(N2C[C@@H]3CN(Cc4ccoc4)C[C@@H]3C2=O)cn1.O=C(O)C(F)(F)F was tested, and the “Percent Effect” value was -5.785%.
For CNC(=O)NC(=O)CCSc1ccccc1Cl, the “Percent Effect” value was -6.595%.
With CCc1nc(CN(C)c2nccc(N3CCCC(O)C3)n2)no1 (configuration not stated) the “Percent Effect” value was 114.5%.
O=C(c1cncs1)N1CCOCC(Cc2ccccn2)C1 (configuration not stated) was tested, and the “Percent Effect” value was 121.8%.
In the case of Oc1ccccc1CN1CCC(n2cc(-c3ccc(F)cc3)nn2)CC1, the “Percent Effect” value is reported as -4.662%.
NC1(C(=O)NCC2CCCN(Cc3cccc4nonc34)C2)CCC1 (configuration not stated) was tested, and the “Percent Effect” value was -1.452%.
In the case of O=C(NCc1cc[nH]n1)NCC(O)COc1cccc(F)c1 (configuration not stated), the “Percent Effect” value is reported as -0.04004%.
With NC(=O)CCn1ccc(NCc2cc(F)ccc2Br)n1 the “Percent Effect” value was -14.37%.
For COc1ccccc1[C@@H]1CN(CC2CCC2)C[C@H]1C(=O)O, the “Percent Effect” value was -30.09%.
For CC1CN(C)c2ccccc2CN1C(=O)c1cscn1 (configuration not stated), the “Percent Effect” value was -10.99%.
With COCCNC(=O)CCNC(=O)c1ccc(N2CCC(C)=N2)cc1 the “Percent Effect” value was -2.111%.
With CC(c1cccc(-c2nccn2CCc2cn[nH]c2)c1)N(C)C (configuration not stated) the “Percent Effect” value was 8.832%.
With CCOCC(C)(C)NC(=O)Nc1cc(F)ccc1OC the “Percent Effect” value was -3.533%.
With CC(C)n1cc(C(=O)NCCCn2ccnc2)c2n[nH]c(=O)c-2c1 the “Percent Effect” value was 123.9%.
Cn1cc(C[C@H]2[C@H](O)CCN2C(=O)C2CCCC2)cn1 was tested, and the “Percent Effect” value was -2.611%.
With CN(C)CCO[C@H]1CN(Cc2ccoc2)[C@@H]2COC[C@H]12.O=C(O)C(F)(F)F.O=C(O)C(F)(F)F the “Percent Effect” value was -9.926%.
In the case of COc1cc(CNCCn2cc(C)cn2)c2c(c1)CC(C)O2 (configuration not stated), the “Percent Effect” value is reported as -8.791%.
With Cn1c(CN2CCCC2)nnc1C1CCCN(C(=O)CN2CCCC2)C1 (configuration not stated) the “Percent Effect” value was -18.41%.
CN(C)S(=O)(=O)N1CCC(C(O)c2ccc(Cl)cc2)CC1 (configuration not stated) was tested, and the “Percent Effect” value was -7.887%.
In the case of Cc1cccc(CN2C(=O)CCC23CCN(C(=O)NC(C)C)CC3)n1.O=C(O)C(F)(F)F, the “Percent Effect” value is reported as 107.8%.
With Cc1cnc(NC(=O)NCCOc2ncccc2Cl)s1 the “Percent Effect” value was 12.43%.
In the case of CS(=O)(=O)c1ccc(C(=O)NCc2nc3cc(F)ccc3[nH]2)cc1, the “Percent Effect” value is reported as 97.05%.
For CNc1nccnc1C1CN(Cc2ccc(OCC(=O)O)cc2)CCO1 (configuration not stated), the “Percent Effect” value was 142.7%.
For COc1cccc(-n2cc(-c3ccnc(N[C@@H](CO)C(C)C)n3)cn2)c1, the “Percent Effect” value was -10.41%.
N#Cc1ccccc1N1CCCN(CC(=O)Nc2ccc(Cl)cn2)CC1 was tested, and the “Percent Effect” value was -6.971%.
In the case of Cc1noc(C2(NC(=O)c3cccnc3O)CCCCC2)n1, the “Percent Effect” value is reported as 14.46%.
In the case of COCCC(=O)N1CC2(CCN(Cc3ccncc3)CC2)C1, the “Percent Effect” value is reported as 12.72%.
With CCC(C)Oc1cc(C(=O)Nc2nnc(C(C)C)[nH]2)ccn1 (configuration not stated) the “Percent Effect” value was -13.47%.
c1csc(-c2cc(CN3CCN(c4cnccn4)CC3)no2)c1 was tested, and the “Percent Effect” value was -0.0676%.
For O=C(C1CCCO1)N1CCC2(CC1)COCCN(Cc1cccnc1)C2.O=C(O)C(F)(F)F.O=C(O)C(F)(F)F (configuration not stated), the “Percent Effect” value was 128.2%.
With O=C1CCNc2ccc(F)cc2CN1Cc1ccco1 the “Percent Effect” value was 96.92%.
For CC1(C)CNC(=O)c2nc(CCN3CCOCC3)[nH]c2C1, the “Percent Effect” value was -31.15%.
Cc1ccoc1-c1nnc(CN2CCn3c(nnc3C3CC3)C2)o1 was tested, and the “Percent Effect” value was 8.401%.
In the case of COCCC1(CO)CCCN(CCCc2ccccc2)C1 (configuration not stated), the “Percent Effect” value is reported as -2.01%.
In the case of CCC(=O)NC1CCCN(c2cncc(OCc3ccccc3)n2)C1 (configuration not stated), the “Percent Effect” value is reported as 109.7%.
For CCc1ccc(CN2CC[C@H]3C[C@H](c4nnc(C)[nH]4)O[C@@H]3C2)o1.O=C(O)C(F)(F)F, the “Percent Effect” value was -6.047%.
Cc1nnc([C@@]23CCO[C@@H]2CCN(S(=O)(=O)c2cccnc2)C3)o1 was tested, and the “Percent Effect” value was 88.28%.
For Cc1c(C(=O)NC2(C#N)CCSC2)cnn1-c1ccccc1Cl (configuration not stated), the “Percent Effect” value was -17.58%.
For CNC(=O)c1[nH]nc2ccc(I)cc12, the “Percent Effect” value was 8.904%.
O=C(Cc1ccsc1)N1CCC(O)(CN2CCc3ccccc3C2)C1 (configuration not stated) was tested, and the “Percent Effect” value was 104.8%.
CS(=O)(=O)NCC1CCCN(C(=O)c2ccc3c(c2)CCCC3)C1 (configuration not stated) was tested, and the “Percent Effect” value was 4.156%.
Cc1ccc(N2CC[C@H](O)[C@@H]2Cc2cnn(C)c2)nn1 was tested, and the “Percent Effect” value was 105.5%.
In the case of CC(C)Cc1ccc(S(=O)(=O)Nc2ccc(=O)n(C)c2)cc1, the “Percent Effect” value is reported as -23.57%.
In the case of O=C(c1ccc2nccn2c1)N1CCC(CCn2cccn2)CC1, the “Percent Effect” value is reported as -0.54%.
In the case of COc1cccc(OCCNS(C)(=O)=O)c1, the “Percent Effect” value is reported as 78.58%.
In the case of CN(Cc1cccs1)C1CCC[C@@H]2CN(C(N)=O)C[C@H]12.O=C(O)C(F)(F)F (some centres not stated), the “Percent Effect” value is reported as 5.173%.
With CC(=O)N1C[C@H](NC(=O)c2ccnc(N)c2)[C@@H](C(C)C)C1 the “Percent Effect” value was -4.113%.
For COc1ccccc1NC(=O)Cc1c(C)nc2c(c1C)c(=O)[nH]n2C, the “Percent Effect” value was -0.4507%.
Cn1cc(CCNC(=O)N2CCCc3c(F)cccc32)cn1 was tested, and the “Percent Effect” value was -24.48%.
With OC(CN(Cc1ccccc1)Cc1ccncc1)c1ccco1 (configuration not stated) the “Percent Effect” value was 6.092%.
In the case of CN(Cc1noc(C(C)(C)C)n1)CC1CCN(CCO)CC1, the “Percent Effect” value is reported as -10.5%.
O=C(CCC1CCN(Cc2ncc[nH]2)CC1)Nc1ccccc1Cl was tested, and the “Percent Effect” value was 0.1939%.
Cc1noc(Cl)c1CCC(=O)N1CCN(c2ncccn2)CC1 was tested, and the “Percent Effect” value was 8.959%.
Cc1ccc(=O)n(CC2(O)CCN(Cc3cnn(C)c3)CC2)n1 was tested, and the “Percent Effect” value was 99.25%.
Cc1cc(N(C)CCN(C)C2CCCC2)n2nc(C)cc2n1 was tested, and the “Percent Effect” value was 9.952%.
Cc1cc(N2CCN(C(=O)CCc3scnc3C)CC2)nc(N)n1 was tested, and the “Percent Effect” value was 8.877%.
With Cc1cc(N2CCC(c3nccn3Cc3cscn3)CC2)ccn1 the “Percent Effect” value was -23.28%.
In the case of CCCS(=O)(=O)N1CCC2(CCCN(c3ncc(F)cn3)C2)C1 (configuration not stated), the “Percent Effect” value is reported as 14.12%.
With CCCC(=O)NCC(=O)NC1CC(C)(C)Cc2oc(C)cc21 (configuration not stated) the “Percent Effect” value was -3.424%.
In the case of Cn1nc2c(cc1=O)CN(Cc1coc(-c3cccs3)n1)CC2, the “Percent Effect” value is reported as 1.365%.
In the case of CN(CC(=O)NCc1ccccn1)CC1CCCN1c1cccnn1 (configuration not stated), the “Percent Effect” value is reported as -6.159%.
In the case of CCS(=O)(=O)N1CCOC2(CCCN(c3ccc(C)nn3)C2)C1.O=C(O)C(F)(F)F (configuration not stated), the “Percent Effect” value is reported as 0.7716%.
For Cl.N[C@@H](Cc1ccccc1)c1nnc(S(=O)(=O)Cc2ccc(Cl)cc2)o1, the “Percent Effect” value was 72.38%.
c1cnc(CC2COCCN(C3CCCCC3)C2)cn1 (configuration not stated) was tested, and the “Percent Effect” value was 106.9%.
With CCn1cncc1CN1CCN(CC2(c3ccc(C)cc3)CC2)CC1.Cl the “Percent Effect” value was 124%.
